The text below walks through data of PubChem BioAssay AID492948 (National Center for Advancing Translational Sciences (NCATS), 2010).

Results filed as inconclusive are left out. The source made the active and inactive calls. Calls follow the shape of the dose curve; as a rule, active = well fitted activation curve with a large enough effect; inconclusive = small, poorly fitted or top-dose-only effect; inactive = no such curve, though single readings can be large or run the other way.
Potency is read from the fitted curve at half-maximal effect.

The nature of the assay: qHTS Assay for Agonists of the Relaxin Receptor RXFP1: V1B Hit Validation.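 Also: counter-screen in HEK293 cells expressing V1B rather than RXFP1 for selectivity; nearly all actives have a fitted effect of over 65% in size.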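 As to activation: cAMP accumulation with PDE4 inhibitor Ro 20-1724 present during compound exposure; 0% = buffer alone basal and 100% = 29 nM porcine relaxin.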 The settings on record: HEK293 V1B cells, cAMP TR-FRET, 30 min; series mostly up to 115 µM; activation: at the top concentration. In a few lines:
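TR-FRET cAMP readout (ex 320, em 615/665 nm) after 30 min RT lysis with d2-cAMP/cryptate antibody. Before that: HEK293 cells, compounds 30 min 37C, Ro 20174 present. Hill-fit EC50s.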
Turning to `O=C(Nc1ccccc1)c1ccccc1NC(=O)C1CCCCC1`, the “activation” value was -0.678% [at 127 µM] (inactive). As for `C=CCOc1c(Cl)cc(CNc2ccc(N(C)C)cc2)cc1OC`, the “activation” value is -0.719% (inactive). Take `Brc1ccc(-c2nn3c(-c4ccco4)nnc3s2)o1`: the Potency is 13.8 µM (active). `CCN(CC)S(=O)(=O)c1ccc(N2CCOCC2)c(NC(=O)c2cc([N+](=O)[O-])ccc2Cl)c1`: the “activation” value was 9.17% (inactive). Take `Cc1cc(NC(=O)c2ccccc2F)nc2c1c(=O)oc1ccccc12`: the Potency is 21.8 µM (active). The same measure, in the same setting: in the case of `Cn1c2ccccc2c2nnc(SCC(=O)Nc3cccc(C(=O)O)c3)nc21` it was 21.9 µM (active).

For the compound `Cc1ccc(-n2nnc3c(=O)n(CC(=O)NCC4CCCO4)cnc32)cc1` (stereo not drawn), the Potency was 24.5 µM (active). Same read-out and setting: in the case of `Brc1ccc2ncnc(NCc3cccnc3)c2c1` it was 38.9 µM (active). For `NC(=O)c1ccccc1NC(=O)CC12CC3CC(CC(C3)C1)C2`, the “activation” value is 1.11% [at 127 µM] (inactive).

Turning to `Cc1ccc(-n2c(=S)[nH]c3sc4c(c3c2=O)CCC4)cc1`, the Potency was 6.15 µM (active). Take `CCc1cc2cc3c(cc2nc1SCC(=O)Nc1nccs1)OCO3`: the Potency was 19.4 µM (active). In the case of `Cc1ccc(-c2ccc3nnc(SCC(=O)NCC4CCCO4)n3n2)cc1` (stereo not drawn), the “activation” value was -24.2% (inactive). Take `Cc1cc(C)n2nc(C(=O)Nc3ccc4c(c3)OCCO4)nc2n1`: the Potency was 6.15 µM (active). On the same count and under the same terms, in the case of `CN1C(=O)c2ccc(C(=O)Nc3ccc(Br)cn3)cc2C1=O` it was 21.8 µM (active). The same measure, in the same setting: in the case of `COc1ccc(NC(=O)CCCc2nnc3n(C)c(=O)c4sccc4n23)cc1` it was 43.6 µM (active). On the same count and under the same terms, in the case of `COc1ccc(S(=O)(=O)N2CCOCC2)cc1NC(=O)CSc1nnc2ccccn12` it was 3.88 µM (active). Turning to `Cc1ccc(CN(C)C(=O)c2ccc3c(c2)NC(=O)CS3)o1`, the “activation” value is -30.6% (inactive). Regarding `Cc1cc(C(=O)OCC(=O)c2ccc(Br)s2)no1`, the Potency is 21.8 µM (active).

For `O=C(CCc1nnc2ccc(N3CCC4(CC3)OCCO4)nn12)NCc1ccc(F)cc1`, the Potency is 38.9 µM (active).

Consider `O=C(Nc1ccccc1C(=O)N1CCOCC1)c1ccco1`, for which the “activation” value was 0.265% [at 127 µM] (inactive). Consider `Cn1c(=O)c2c(ncn2CC(=O)N/N=C/c2cn[nH]c2-c2ccc(F)cc2)n(C)c1=O`, for which the Potency was 21.8 µM (active). For `CCOc1ccc2cc(C#N)c(SCC(=O)NC(C)CC)nc2c1` (stereo not drawn), the Potency was 5.48 µM (active). In the case of `O=C(Nc1ccccc1C(=O)N1CCCCC1)c1ccco1`, the “activation” value was 7.89% [at 127 µM] (inactive). As for `Cc1noc(NS(=O)(=O)c2ccc(N3Cc4ccccc4C3=O)cc2)c1C`, the Potency was 11.9 µM (active). Consider `Cc1cc(Br)c2nc3c(c(C(=O)O)c2c1)CCCCC3`, for which the Potency is 1.54 µM (active). As to `CN(CC(=O)Nc1ccccc1Cl)C(=O)COC(=O)Cc1c(F)cccc1Cl`, the “activation” value was 3.14% [at 44.9 µM] (inactive). Consider `c1ccc(-c2nnc(-c3ccccn3)c(-c3ccccn3)n2)nc1`, for which the “activation” value was -1.59% (inactive). Same read-out and setting: in the case of `COc1cc(-c2nnc(SCC(=O)N(C)C3CCS(=O)(=O)C3)o2)cc(OC)c1OC` (stereo not drawn) it was 6.32% [at 44.9 µM] (inactive).

As for `COc1ccc(CN2C(=O)c3cccnc3C2=O)cc1S(=O)(=O)NC1CCCCC1`, the Potency is 34.6 µM (active).

Regarding `CCS(=O)(=O)c1nc(S(=O)(=O)c2ccc(Cl)cc2)c(N2CCN(CCO)CC2)s1`, the Potency was 34.6 µM (active). On to `Nc1ncnc2c1ncn2C1OC(CO)C(O)C1O` (stereo not drawn), for which the Potency was 9.77 µM (active). `NS(=O)(=O)c1ccc(CCNC(=O)C2CCN(c3ncnc4c3nc3n4CCCCC3)CC2)cc1`: the Potency is 38.9 µM (active). Regarding `Cc1cccc(C(=O)Nc2ccccc2C(=O)NCc2ccco2)c1`, the “activation” value is -0.448% [at 127 µM] (inactive). Consider `CCN(CC)S(=O)(=O)c1ccc(N2CCOCC2)c(NC(=O)c2cccc(C#N)c2)c1`, for which the Potency is 47.3 µM (active).

For the compound `COc1ccc(S(=O)(=O)Nc2ccccn2)c(C)c1C`, the “activation” value was 5.21% [at 44.9 µM] (inactive). In the case of `O=C(Nc1cccc(C(F)(F)F)c1)c1ccccc1NC(=O)C1CCCCC1`, the Potency result was “inactive”. With `COc1cccc(CNC(=O)c2ccc(CS(=O)Cc3ccc(C)cc3)o2)c1` (stereo not drawn), the “activation” value was 1.42% [at 44.9 µM] (inactive). For `CCc1ccc2n(-c3ccc(OC)cc3)c([S-])c(C(=O)Nc3cc(C)cc(C)c3)[n+]2c1`, the Potency is 30.8 µM (active).
